This is a sample that favours compounds with a hit; in the whole collection about 4.5% have one here.
Gli-Sufu block: antagonists of Gli-Sufu signaling. Sufu-KO-LIGHT fibroblasts, Gli luciferase reporter luminescence. inhibition, % at 5 µM. 0.74% of 340,000 active;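 active = inhibition above about 55%, limit read from the data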;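 note: 0% = DMSO-treated cells and 100% = wells with medium but no cells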
aSyn 5UTR inh: 5' untranslated region of α-synuclein, MLPCN primary screen | alpha-synuclein 5'UTR reporter, inhibitor activity | inhibition, % (tested at 7.5 µM) | AID 1813 | 0.82% of 300,000 active; in the data active = inhibition above about 60%;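 note: H4 neuroglioblastoma cells stably carrying SNCA 5'UTR luciferase fusion; 0% = DMSO wells and 100% = positive control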
697 NFkB inh: lowers PMA/ionomycin-induced NF-kB signal in 697 B cells | 697 B-cell NF-kB luciferase reporter, 16 h | inhibition, % at 4 µM | 0.33% of 330,000 active | AID 435022; in the data active = inhibition above about 35%
CSC inhib: cancer stem cell inhibition; cancer stem cell-like cells viability, luminescence; inhibition, % at 7.5 µM; 1.1% of 300,000 active; in the data active = inhibition above about 75%; tested in HMLE shEcad cells
Mdm2 MdmX PPI: human Mdm2/MdmX binding inhibition; AID 485346; SaOS-2 split-luciferase Mdm2/MdmX complementation, luminescence; O15151+Q00987; inhibition, % at 8 µM; 3% of 330,000 active;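 active = inhibition of at least 50% at 8 µM in the primary screen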
Target sequence (O15151 whole entry, looked up): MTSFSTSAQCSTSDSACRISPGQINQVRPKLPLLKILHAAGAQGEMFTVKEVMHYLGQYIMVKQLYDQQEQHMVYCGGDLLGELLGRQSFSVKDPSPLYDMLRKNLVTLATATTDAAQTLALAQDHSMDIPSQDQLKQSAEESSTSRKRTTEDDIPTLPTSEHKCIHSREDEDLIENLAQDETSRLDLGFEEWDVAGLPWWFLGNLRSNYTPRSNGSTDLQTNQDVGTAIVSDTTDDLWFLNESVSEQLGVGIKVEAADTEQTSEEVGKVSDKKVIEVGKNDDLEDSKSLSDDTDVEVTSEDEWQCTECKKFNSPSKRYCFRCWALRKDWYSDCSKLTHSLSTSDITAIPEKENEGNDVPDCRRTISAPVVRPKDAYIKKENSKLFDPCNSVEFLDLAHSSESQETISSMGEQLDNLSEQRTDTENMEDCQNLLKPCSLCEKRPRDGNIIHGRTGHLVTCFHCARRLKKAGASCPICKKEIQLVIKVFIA
Target sequence (Q00987 whole entry, looked up): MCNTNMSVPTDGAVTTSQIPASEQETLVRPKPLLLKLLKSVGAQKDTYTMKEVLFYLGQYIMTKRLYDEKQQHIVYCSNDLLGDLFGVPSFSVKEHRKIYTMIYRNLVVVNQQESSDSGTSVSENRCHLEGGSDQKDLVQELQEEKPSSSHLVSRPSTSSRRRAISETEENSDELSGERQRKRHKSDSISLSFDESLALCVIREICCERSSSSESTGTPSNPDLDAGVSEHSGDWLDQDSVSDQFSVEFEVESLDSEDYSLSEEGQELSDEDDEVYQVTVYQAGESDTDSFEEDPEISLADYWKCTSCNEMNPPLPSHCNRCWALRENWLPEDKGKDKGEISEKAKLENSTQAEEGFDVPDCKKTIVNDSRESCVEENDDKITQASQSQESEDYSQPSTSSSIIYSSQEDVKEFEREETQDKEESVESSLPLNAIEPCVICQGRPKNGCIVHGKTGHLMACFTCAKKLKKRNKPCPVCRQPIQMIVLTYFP
Jurkat NFkB inh: lowers PMA/ionomycin-induced NF-kB signal in Jurkat cells; 0.53% of 330,000 active; AID 435003; inhibition, % at 4 µM; PMA/ionomycin-induced NF-kB luciferase reporter, luminescence; in the data active = inhibition above about 50%
Mdm2-MdmX conf: confirmation of human Mdm2/MdmX interaction inhibitors; AID 489028; inhibition, % at 8 µM; 55% of 10,000 active; shares compounds with Mdm2 MdmX PPI; Mdm2-MdmX binding, luminescent assay; in the data active = inhibition above about 40%
FLuc counter: full-length luciferase inhibition in Mdm2/MdmX counter-screen; shares compounds with Mdm2 MdmX PPI; SaOS-2 full-length luciferase counterscreen, luminescence; inhibition, % at 8 µM; 77% of 6,200 active;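 active = mean inhibition at 8 µM reaching about 37%, which flags the compound as non-specific, limit read from the data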;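 note: p53-null SaOS-2 cells with luciferase driven by a doxycycline-inducible promoter; compound on cells about two nights before reading with doxycycline added after day one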
Active calls of the source: *; ? = inconclusive; · = not tested or not shown.

SMILES	Gli-Sufu block	aSyn 5UTR inh	697 NFkB inh	CSC inhib	Mdm2 MdmX PPI	Jurkat NFkB inh	Mdm2-MdmX conf	FLuc counter
C/C(=N\NC(=O)c1cc2ccccc2cc1O)c1cc2ccccc2o1	-8	-35	-7	93*	54*	-1	40	58*
C/C(=N\Nc1cc(N2CCOCC2)nc(C)n1)c1ccc(F)cc1	19	11	15	-3	10	11	·	·
Cc1cccc2sc(NC(=O)C3CC3)nc12	-34	-46	-19	·	-5	-27	·	·
COc1cc2nc(Nc3ccc(F)cc3)nc(N)c2cc1OC	6	-131	-29	11	0	-17	·	·
Cc1ccc(NC(=O)c2cc3c(s2)CCCC3)cc1S(=O)(=O)Nc1ccccc1Cl	21	-3	-4	52	12	-12	·	·
O=[N+]([O-])c1ccc(/C=N/Nc2ncccc2[N+](=O)[O-])s1	23	-9	-69	10	5	7	·	·
Cc1[nH]n2c(=O)cc(-c3ccc([N+](=O)[O-])cc3)nc2c1-c1ccccc1	6	-8	3	-9	66*	5	66*	39*
CCOc1ccc(C2C=C(c3ccc(C)cc3)Nc3nnnn32)cc1 (centres undefined)	-1	16	2	14	50*	-16	12	·
NC(=S)N1OC[C@@H]2COc3ccc4ccccc4c3[C@@H]21	-29	-18	-11	21	69*	-12	53*	46*
COC(=O)c1ccc(COC(=O)C(NC(=O)Cc2ccccc2)C(C)C)cc1 (centres undefined)	-8	·	4	·	-10	19	·	·
O=C(CCN1C(=O)S/C(=C\c2ccccc2)C1=O)NCCCn1ccnc1	14	14	-32	47	11	-8	·	·
CN(C)C(=O)CCc1ccc2c3c([nH]c2c1)[C@]1(CCC2CCCC2)[C@@H](C(=O)N2CCOCC2)C[C@H](CC(=O)NCCC2=CCCCC2)C(=O)N1CC3	0	·	2	·	54*	·	57*	61*
COc1ccc(CCNC(=O)CCOc2cc(C)ccc2C)cc1OC	2	22	-10	-27	5	10	·	·
COc1ccc(S(=O)(=O)N(C)C[C@H]2Oc3c(NC(=O)Nc4ccc(C(F)(F)F)cc4)cccc3C(=O)N([C@H](C)CO)C[C@@H]2C)cc1	14	·	19	50	52*	6	22	·
Nn1c(-c2ccccc2)cc(-c2ccccc2)cc1=O	-11	13	9	29	-3	-2	·	·
CSc1nc(-c2ccc(Cl)cc2)nc(N)c1C#N	0	36	-16	-20	67*	-19	44*	73*
Cc1cccc(C)c1NC(=O)CSc1nc(C)c(CC(=O)c2ccc(Br)cc2)c(C)c1C#N	8	-37	14	8	85*	13	63*	96*
CCOc1ccc(NC(=O)c2ccc(NC(=O)CSc3nc4ccccc4c(=O)[nH]3)cc2)cc1	0	37	18	7	56*	1	14	·
COc1ccc(Cl)cc1C(=O)O/N=C(\N)c1ccc(Cl)cc1	-29	-267	-47	-7	71*	-39	45*	81*
CC[C@@H](C)[C@H](CNC)NC[C@@H](Cc1cccc2ccccc12)NCCc1cccc(C(F)(F)F)c1	14	125*	9	?	100*	25	100*	52*
N#CC1=C(N)Oc2cc3c(cc2C1c1ccc(Cl)cc1)OCO3 (centres undefined)	-11	9	4	44	61*	17	46*	60*
C=CCn1c(O)c(C2=c3ccccc3=NC2=O)s/c1=N/c1nccs1	2	-31	9	-6	79*	0	23	·
CCOC(=O)N1CCN(C(=O)C(CC(C)C)NS(=O)(=O)c2ccc(C)cc2)CC1 (centres undefined)	-5	·	20	·	-4	-2	·	·
Cc1ccc(C(=O)N2CCN(c3ccc(NC(=S)NC(=O)c4cccs4)cc3)CC2)cc1	23	?	-28	-1	41	-10	·	·
Cc1oc(-c2cccc(Cl)c2)nc1CN1CCC(C(=O)NC2CC2)CC1	9	-9	5	-9	-8	5	·	·
SMILES	Gli-Sufu block	aSyn 5UTR inh	697 NFkB inh	CSC inhib	Mdm2 MdmX PPI	Jurkat NFkB inh	Mdm2-MdmX conf	FLuc counter
CCC(C)C1/C=C\CC(NC(=O)OCC2c3ccccc3-c3ccccc32)CC(=O)N1Cc1ccccc1 (centres undefined)	-1	·	-7	·	43	·	·	·
Nc1c(C(=O)N2CCOCC2)sc2nc3c(cc12)CCC3	-37	-2	4	2	-63	-2	·	·
Cc1c2n(c3ccccc13)CCN(C)C2	4	9	-13	7	-3	12	·	·
N/C(=N\c1nc2ccccc2o1)NC(=O)c1cccc(Br)c1	-4	1	16	1	59*	7	13	·
Cc1cc(C)nc(N/N=C/c2cc3c(cc2[N+](=O)[O-])OCO3)n1	-6	-7	23	0	7	-5	·	·
COc1ccc(NC(=O)Cc2ccc(C)cc2)c([N+](=O)[O-])c1	-4	2	·	-7	·	·	·	·
Cc1cc(C(=O)COC(=O)c2ccccc2NCCO)c(C)n1CC1CCCO1 (centres undefined)	23	-34	-47	17	5	-23	·	·
O=C1Nc2cc(C(=O)NCCN3CCCCCC3)ccc2S/C1=C\c1ccccc1	3	55	-8	-5	81*	0	19	·
CC(C)(C)n1nnnc1C(c1cccs1)N1CCN(c2ccccc2)CC1 (centres undefined)	11	-2	3	0	11	1	·	·
O=C(N/N=C/c1ccc2c(c1)OCO2)c1sc2cc(Cl)ccc2c1Cl	-16	10	2	70	62*	1	37	50*
O=C(N/N=C/c1ccc(O)cc1O)c1ccc(NC(=O)C2CCCCC2)cc1	6	16	-37	-4	68*	31	54*	38*
COc1ccc(N(C=O)C(C(=O)Nc2c(C)cccc2C)c2ccccc2)cc1 (centres undefined)	1	-26	8	9	7	-7	·	·
CN(C)c1ccc(/C=N/NC(=O)c2cc(-c3ccc4c(c3)OCO4)n[nH]2)cc1	-23	-137	-68	66	52*	8	54*	65*
O=C(CNC(=O)C(c1ccccc1)c1ccccc1)N/N=C/c1ccc(O)cc1O	1	12	-4	133*	70*	12	77*	38*

Bioassay records from PubChem BioAssay.
